Each structure is given as a SMILES string. Among all 13,000 compounds or so, about 3,200 (25%) showed an effect of 50% or more. The list shows a part of the results.

The % Inhibition is the change of the read-out against control, counted positive when it falls.

The subject of the assay is P. falciparum stage V gametocytes. On the set-up: BacTiter-Glo ATP luminescence viability of purified stage V gametocytes in 384-well plates, per cent inhibition versus DMSO. The conditions noted are these: 48 h, 5 µM; inhibitor.
Consider `OC(CNc1ccnc(Nc2ccc(Cl)cc2)n1)c1ccccc1C(F)(F)F` (stereo not shown) [TCMDC-136579], for which the “% Inhibition” value is listed as 19.1%.

`COc1ccc(-c2ccc(NC(=O)c3cccc(C#N)c3)cc2)cc1CN1CCCN(C)CC1` [TCMDC-132531]: the “% Inhibition” value was determined as 38.42%.

Turning to `CCc1nc2c(N)nc(N)nc2nc1-c1ccc(OC)cc1` [TCMDC-132107], the “% Inhibition” value was 7.623%.

Turning to `COc1ccccc1CCNc1nc(C)cc(N[C@@H](Cc2ccccc2)C(=O)NCCc2ccccc2)n1` [TCMDC-134803], the “% Inhibition” value amounted to 83.15%.

On to `COc1ccc(CCCc2nc(N)nc(N)c2-c2ccc(Cl)cc2)cc1` [TCMDC-137358], for which the “% Inhibition” value is -7.157%.

Take `CCOc1ccc(-c2nonc2NC(=O)c2cccs2)cc1OCC` [TCMDC-125207]: the “% Inhibition” value came to 83.06%.

On to `CNCCNCc1ccc(-c2ccc(-c3nc4ccc(F)cc4[nH]3)cc2)cc1` [TCMDC-132832], for which the “% Inhibition” value stood at 83.07%.

For `O=C(Nc1nccs1)c1cc(-c2cccnc2)nc2ccc(Br)cc12` [TCMDC-125215], the “% Inhibition” value is reported as -12.6%.

`Cl.Oc1ccccc1Nc1nc(NCc2ccco2)c2ccccc2n1` [TCMDC-124544]: the “% Inhibition” value was determined as -81.25%.

Consider `N#Cc1ccc2c(c1)CCN(CCC1CCC(NC(=O)/C=C/c3cc(Br)cs3)CC1)CC2` (stereo not drawn) [TCMDC-139841], for which the “% Inhibition” value was -33.15%.

In the case of `COc1ccccc1C1CCN(C2CCC(NC(=O)c3ccc4nc(-c5ccc(C)cc5)[nH]c4c3)CC2)CC1` (stereo not shown) [TCMDC-133556], the “% Inhibition” value is recorded as 115.6%.

`COc1ccc(-c2ccc(NC(=O)c3cccc(Cl)c3)cc2)cc1CN(C)CCN(C)C` [TCMDC-133335]: the “% Inhibition” value is 14.93%.

For the compound `CN1CCN(CCCN(Cc2csc(-c3ccc(CNCc4ccccc4)cc3)n2)S(=O)(=O)c2ccccc2)CC1` [TCMDC-141600], the “% Inhibition” value is 63.87%.

Consider `COc1cc(OCCCCCCON2C(N)=NC(N)=NC2(C)C)cc(OC)c1OC` [TCMDC-131371], for which the “% Inhibition” value is listed as 3.006%.

`CCn1c(SCc2ccc(F)cc2)nc2sc3c(c2c1=O)CCN(C)C3` [TCMDC-124551]: the “% Inhibition” value is given as 44.44%.

Take `COc1ccc2nccc([C@@H](O)CN3CCC(NC(=O)c4ccc5nc(-n6cccc6)sc5c4)CC3)c2c1` [TCMDC-141027]: the “% Inhibition” value is -24.62%.

`N#C/N=C(\NCCCCCCCCN/C(=N\C#N)NCCSCc1csc(N=C(N)N)n1)NCCCSc1csc(N=C(N)N)n1` [TCMDC-139456]: the “% Inhibition” value is -7.363%.

`CN(C)Cc1cccc(-c2ccc(NC(=O)c3ccc4c(=O)n(CC5CCCO5)cnc4c3)cc2)c1` (stereo not drawn) [TCMDC-132365]: the “% Inhibition” value is on record as 80.9%.

Consider `COc1cccc(OC)c1CN1CCC(N(C)CCCCCCCCCN2CCC(OC(=O)Nc3ccccc3-c3ccccc3)CC2)CC1` [TCMDC-134690], for which the “% Inhibition” value is recorded as 126.7%.

For the compound `CNC(=O)c1ccccc1Nc1cc(Nc2cc(OC)ccn2)ncc1Cl` [TCMDC-135054], the “% Inhibition” value is reported as -20.04%.

In the case of `OC(CNC1CCCCC1)Cn1c2ccc(Br)cc2c2cc(Br)ccc21` (stereo not drawn) [TCMDC-124059], the “% Inhibition” value is on record as 90.2%.

As to `O=C(Cn1c(CCc2cccc(F)c2F)cc(=O)c2ccccc21)N(CCN1CCCCC1)Cc1ccc(-c2ccc(C(F)(F)F)cc2)cc1` [TCMDC-141142], the “% Inhibition” value is given as -28.19%.

As for `CN(C)CCn1cc(C(=O)c2cc(Cl)ccc2O)cc1-c1nc2ccccc2c(=O)[nH]1` [TCMDC-125021], the “% Inhibition” value is -20.22%.

Take `CCOc1cc(C(=O)NCC2CCN(CC3CCCCC3)CC2)ccc1-c1nc2ccc(Cl)cc2[nH]1` [TCMDC-140914]: the “% Inhibition” value is reported as -32.49%.

Turning to `CCOc1ccc(Cc2c(C)nc3nc(N)nc(N)c3c2C)cc1` [TCMDC-137655], the “% Inhibition” value was 8.912%.

With `Brc1ccc(Nc2nc(NCC3CCCO3)c3ccccc3n2)cc1` (stereo not shown) [TCMDC-124563], the “% Inhibition” value is 15.52%.

In the case of `COc1ccc(CNC(=O)c2cc3c(=O)n4ccccc4nc3n(CCc3ccccc3)c2=N)cc1` [TCMDC-124474], the “% Inhibition” value is recorded as -41.5%.

With `COc1ccc(Cn2c(Nc3cccc(C(F)(F)F)c3)nc3cc(C(=O)NCCN4CCCC4)cnc32)cc1Cl` [TCMDC-138555], the “% Inhibition” value amounted to 60.89%.

As for `CC(=O)N[C@H](C(=O)Nc1ccc(-c2ccc(-c3nc4ccc(C(F)(F)F)cc4[nH]3)cc2)cc1)C(C)C` [TCMDC-136854], the “% Inhibition” value was -3.438%.

As for `Cc1ccc(O)c(C(=O)c2cnc3c(c2)c(-c2ccc(F)cc2)c(C#N)c(=O)n3C)c1` [TCMDC-124507], the “% Inhibition” value stood at 19.5%.

Turning to `CN1CCN(c2cc(-c3cccc(C(F)(F)F)c3)nc(-c3ccncc3)n2)CC1` [TCMDC-125413], the “% Inhibition” value is recorded as 29.7%.

With `COc1ccc(-c2cccc(CNCc3ccc(F)cc3)c2)cc1S(=O)(=O)NCCN1CCCC1` [TCMDC-132408], the “% Inhibition” value is 73.1%.

Consider `Cc1ccc(N2CCc3c(-c4cc5cccnc5nc4C)cc(C)nc32)c(Cl)c1` [TCMDC-136379], for which the “% Inhibition” value was 19.51%.

Take `Cc1c(-c2ccc(C(=O)NC3CC(C)(C)NC(C)(C)C3)cc2)[nH]c2cc(Cl)c(Cl)cc12` [TCMDC-140975]: the “% Inhibition” value is 52.66%.

For `Cn1c(NC2CCN(CC3CCN(C(=O)/C=C/c4ccc(Cl)c(Cl)c4)CC3)CC2)nc2ccccc21` [TCMDC-140340], the “% Inhibition” value turned out to be 94.55%.

As to `COc1ccccc1CNC(=O)c1cc(Br)cc(N2CCN(c3ccncc3)CC2)c1` [TCMDC-135151], the “% Inhibition” value is given as 104.3%.

Turning to `O=C1C2=C(Nc3ccccc3SC2c2cccs2)c2ccccc21` (stereo not drawn) [TCMDC-124060], the “% Inhibition” value is on record as -4.275%.

`O=C(NCC1CCC(CNCCCc2ccccc2)CC1)c1cc(Cl)cc(Cl)c1` (stereo not drawn) [TCMDC-140679]: the “% Inhibition” value is given as -14.35%.

As to `O=C(NCCCCN1CCC(c2ccc3c(c2OCC(O)c2ccc(Cl)cc2)CCCC3)CC1)c1ccc(-c2ccc(C(F)(F)F)cc2)cc1` (stereo not drawn) [TCMDC-138749], the “% Inhibition” value is listed as 115%.

Regarding `CCCCCC(C)C(C)c1cc(O)c2c(c1)OC(C)(C)CC2(O)c1ccnn1C` (stereo not shown) [TCMDC-131795], the “% Inhibition” value was -1.098%.

As to `CCCCc1ccc(-c2c(N)nc(N)nc2CC)cc1` [TCMDC-138064], the “% Inhibition” value was -26.34%.

In the case of `Cc1cc(N2CCC(N(C)C)C2)nc(Nc2ccc(Cl)cc2)n1` (stereo not drawn) [TCMDC-137011], the “% Inhibition” value is -3.517%.

On to `CCc1c(C)nc(-n2nc(C)cc2NC(=O)CC(c2ccccc2)c2ccccc2)[nH]c1=O` [TCMDC-124933], for which the “% Inhibition” value is reported as -29.94%.

Regarding `O=C(/C=C/c1ccc(Cl)c(Cl)c1)NCCCCCN1CCC(CCNC(=O)C2(c3ccc(Cl)cc3)CC2)CC1` [TCMDC-140000], the “% Inhibition” value came out at 67.34%.

`N#Cc1ccc(NC(=NCc2cccnc2)Nc2ccc(-c3ccccc3)cc2)c(O)c1` [TCMDC-140208]: the “% Inhibition” value amounted to -10.63%.

Turning to `Oc1ccc(Cl)c2c1C(c1ccccc1)=NCC2` [TCMDC-137522], the “% Inhibition” value was -9.659%.

As to `Cc1nc2ccc(-c3nc4ccc(N)cc4[nH]3)cc2[nH]1` [TCMDC-123723], the “% Inhibition” value is reported as -56.67%.

Turning to `COc1ccc(Nc2nccc(N3CCC(NC(=O)Nc4cc(C)ccc4C)C3)n2)cc1` (stereo not drawn) [TCMDC-133615], the “% Inhibition” value came to -63.4%.

Regarding `CNc1nc(N/N=C/c2cc([N+](=O)[O-])c(Cl)cc2Cl)nc(Nc2cccc(C(F)(F)F)c2)n1` [TCMDC-124087], the “% Inhibition” value is given as -4.111%.

`NC1CCN(c2nc(NCCc3ccc(O)cc3)nc(NCc3ccccc3-c3ccccc3)n2)CC1` [TCMDC-133441]: the “% Inhibition” value is 29.52%.

For `Cc1ccc(C(=O)Nc2cccc(CN3CCCN(Cc4ccc(O)cc4)CC3)c2)cc1` [TCMDC-141815], the “% Inhibition” value is reported as 21.11%.

On to `CCCc1cn2c3c(cc(C(=O)N[C@@H](Cc4ccccc4)[C@H](O)CNC4CCCCC4)cc13)N(C)S(=O)(=O)CC2` [TCMDC-135771], for which the “% Inhibition” value is listed as 15.59%.

Take `CC(C)Cn1cc(C2CCN(CCN3CCC(CNC(=O)c4ccc(-c5ccc(C(F)(F)F)cc5)cc4)CC3)CC2)c2ccccc21` [TCMDC-138852]: the “% Inhibition” value stood at 92.78%.

As to `COc1cc(NC(=O)c2ccc3oc4ccccc4c3c2)ccc1OCCN1CCCCC1` [TCMDC-140701], the “% Inhibition” value was -7.89%.

With `Cc1cc(-c2cc3nc4c(c(=O)n3[nH]2)CCCC4)c(C)o1` [TCMDC-125325], the “% Inhibition” value is recorded as 32.39%.

With `CC(C)Nc1cc(C(=O)N[C@@H](Cc2ccccc2)[C@H](O)CNC2CCOCC2)c(F)c(N2CCCCS2(=O)=O)c1` [TCMDC-135541], the “% Inhibition” value was -18.96%.

As for `COc1cc(Cc2cnc(N)nc2N)cc(OCCCCC2NC(=O)NC2=O)c1OC` (stereo not drawn) [TCMDC-137299], the “% Inhibition” value turned out to be 4.359%.

In the case of `CCOC(=O)c1ccc(N2CCN(c3cc(C)ccc3C)CC2)c(NC(=O)Nc2ccc(Cl)c(Cl)c2)c1` [TCMDC-123849], the “% Inhibition” value is given as 0.9649%.

As to `O=C(Cn1c(=O)cnc2ccccc21)Nc1cccc(C(=O)Nc2cccc(C(F)(F)F)c2)c1` [TCMDC-125468], the “% Inhibition” value was 18.7%.

Consider `FC(F)(F)c1cccc(Nc2nc(-n3ccnc3)nc(-n3ccnc3)n2)c1` [TCMDC-123871], for which the “% Inhibition” value is listed as 5.028%.

Turning to `CCOc1cccc2nc(NCCCNCc3ccc(Cl)c(Cl)c3)cc(NCCCNCc3ccc(Cl)c(Cl)c3)c12` [TCMDC-139413], the “% Inhibition” value is 102.1%.

For `O=C(CCC(=O)c1ccc2c3c(cccc13)CC2)NC1CCC(CN2CCC(c3c[nH]c4ccccc34)CC2)CC1` (stereo not shown) [TCMDC-139897], the “% Inhibition” value was 7.494%.

As for `COc1ccc(OC)c(NC(=O)C2c3ccccc3C(=O)N(CC(C)C)C2c2cccs2)c1` (stereo not drawn) [TCMDC-124759], the “% Inhibition” value amounted to 26.61%.

As for `Cc1sc(C)c(C(F)(F)F)c1CNCCCNc1cc(=O)c2ccccc2[nH]1` [TCMDC-140766], the “% Inhibition” value is listed as -57.97%.

Source of the values: PMC4552634, “A New Set of Chemical Starting Points with Plasmodium falciparum Transmission-Blocking Potential for Antimalarial Drug Discovery” (PLoS ONE, 2015).
